Results on 6 compounds are retold here after PubChem BioAssay (EPA / NIEHS).

As usually defined, the AC50 is the concentration at which the activity in the assay is half-maximal.

The structures appear in SMILES notation. “And” between values parts separate entries of the source, which are not always exact repeats. Equal values may be shown once. Inconclusive results are not listed. Where a structure was tested more than once in an assay, its records may differ in their call. The source made the active and inactive calls. How the source made its calls: active means hit-call score of the fitted dose curve at least 0.9, where 1 is the maximum; inconclusive means response in the unintended direction; inactive means score below 0.9.

Experiment [1] in a line: LTEA_HepaRG_LDH_cytotoxicity: Cytotoxicity Assessment in the Life Technologies and Expression Analysis (LTEA) Assay (AID 2283563).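 On AC50: LDH activity released into spent culture medium as a marker of cell death.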 The essentials: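 Human HepaRG hepatic cells are treated with test chemicals for 48 h at up to 100 uM in 0.5% DMSO. Cytotoxicity is scored from medium LDH against the vehicle control.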
The nature of experiment [2]: ATG_XTT_Cytotoxicity: Cytotoxicity Assessment in the Attagene TRANS-FACTORIAL HepG2 Assay (AID 2283584).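 On AC50: XTT signal for cell number as viability in transfected HepG2 cells; cells exposed to compound for 24 h before reading; active means loss of viability signal versus DMSO baseline.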 The essentials: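 Transfect HepG2 with GAL4-UAS reporter units, dose compound, incubate 24 h, then measure viable cell number by XTT. Fit concentration response against DMSO baseline.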
A short description of experiment [3]: TOX21_p53_BLA_p2_viability: Viability Assessment in the Tox21 HCT-116 p53 Agonism Beta-lactamase Assay, Phase 2 (AID 2283591).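 Further: compound exposure lasted 16 h at 37 °C; actives lower the ATP signal meaning cytotoxicity.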 Summed up: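 Cytotoxicity readout: CellTiter-Glo ATP luminescence, 30 min at room temperature, after the beta-lactamase read. Cells were HCT116 exposed 16 h at 37C to compounds pin-transferred at 217-fold dilution from DMSO stocks.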

In experiment [4] the target is Cellular tumor antigen p53 (Homo sapiens) (UniProt P04637). In words: TOX21_p53_BLA_p2_ratio: Tox21 HCT-116 p53 Agonism Beta-lactamase Assay, Ratio, Phase 2 (AID 2283592). Summed up: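 Cleaved-to-uncleaved substrate ratio (460 vs 530 nm) measured in HCT116 cells with an inducible beta-lactamase reporter linked to p53 activity. Compounds incubated 16 h at 37C before 2 h room-temperature CCF4-AM loading.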

The nature of experiment [5]: TOX21_p53_BLA_p3_viability: Viability Assessment in the Tox21 HCT-116 p53 Agonism Beta-lactamase Assay, Phase 3 (AID 2283593).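 Further: cells exposed to compound for 16 h before reading.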 Summed up: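 Cellular ATP was quantified by CellTiter-Glo luminescence, read after 30 min at room temperature. Beforehand, HCT116 cells (4000/well) received compound 5 h post-seeding, 217-fold diluted from DMSO, then incubated 16 h at 37C.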

The target of experiment [6] is Cellular tumor antigen p53 (Homo sapiens) (UniProt P04637). In words: TOX21_p53_BLA_p3_ratio: Tox21 HCT-116 p53 Agonism Beta-lactamase Assay, Ratio, Phase 3 (AID 2283596). The essentials:
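Cells were seeded at 4000/well, rested 5 h at 37C, then dosed with DMSO compound solutions (217-fold dilution) for 16 h. CCF4-AM substrate was loaded for 2 h at room temperature, and the 460/530 nm emission ratio was fitted for gain of signal versus DMSO.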

The nature of experiment [7]: TOX21_p53_BLA_p4_viability: Viability Assessment in the Tox21 HCT-116 p53 Agonism Beta-lactamase Assay, Phase 4 (AID 2283597).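 Further: hits lower the luminescence signal meaning cytotoxicity.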 The essentials: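 Viability is taken as cellular ATP: after 16 h compound exposure of HCT116 cells and a 2 h room-temperature CCF4-AM substrate step, CellTiter-Glo reagent is added and luminescence is measured 30 min later.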
Experiment [8] deals with Cellular tumor antigen p53 (Homo sapiens) (UniProt P04637). Briefly: TOX21_p53_BLA_p5_ratio: Tox21 HCT-116 p53 Agonism Beta-lactamase Assay, Ratio, Phase 5 (AID 2283599). The essentials: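 Beta-lactamase reporter ratio (blue 460 nm over green 530 nm, 405 nm excitation) after 2 h CCF4-AM loading, in HCT-116 cells exposed 16 h at 37 C to compounds pinned at 217-fold dilution. Increases relative to DMSO baseline scored.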

Experiment [9] can be described thus: TOX21_p53_BLA_p5_viability: Viability Assessment in the Tox21 HCT-116 p53 Agonism Beta-lactamase Assay, Phase 5 (AID 2283600). Summed up: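 Viability is taken from cellular ATP content, measured by luciferase luminescence in the same wells after the beta-lactamase ratio read. Cells are seeded at 4000 per well and exposed to DMSO-dissolved compounds, diluted 217-fold, for 16 h.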

Experiment [10] has as its target Cellular tumor antigen p53 (Homo sapiens) (UniProt P04637). In words: TOX21_p53_BLA_p4_ratio: Tox21 HCT-116 p53 Agonism Beta-lactamase Assay, Ratio, Phase 4 (AID 2283601). The essentials: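 Signal is the blue/green (460nm/530nm) ratio of cleaved versus uncleaved CCF4-AM substrate, read after 2 h substrate loading. Cells were HCT116 carrying the p53-responsive beta-lactamase reporter, dosed 16 h at 37C, 5% CO2; CellTiter-Glo measured in parallel.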

Experiment [11] is described as follows: Tanguay_ZF_120hpf_MORT_legacy: (Legacy) Oregon State University Tanguay Lab 120 Hour Post-fertilization zebrafish Assay for Mortality (AID 2283633).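 On AC50: fitted as increase in binary mortality versus DMSO negative control.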 The essentials: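 Mortality endpoint from a multiplexed whole-embryo zebrafish screen. Dechorionated wild-type embryos received compound at 6 hpf and remained under static exposure at 28C until 120 hpf, with death noted as a present/absent call.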

Experiment [12] can be described thus: Tanguay_ZF_120hpf_YSE_legacy: (Legacy) Oregon State University Tanguay Lab 120 Hour Post-fertilization zebrafish Assay for Yolk Sac Edema (AID 2283634).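 On AC50: actives raise the incidence of yolk sac edema above the DMSO baseline.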 The essentials:
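Readout: presence or absence of yolk sac edema at 120 hpf, fitted upward against DMSO controls. Exposure ran statically from 6 hpf in dechorionated embryos kept at 28C.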

Experiment [13] in a line: Tanguay_ZF_120hpf_AXIS_legacy: (Legacy) Oregon State University Tanguay Lab 120 Hour Post-fertilization zebrafish Assay for Body Axis Malformation (AID 2283635).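 On AC50: potency for an increased fraction of larvae scored with body axis malformation.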 Summed up:
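Static 6–120 hpf chemical exposure of dechorionated wild-type 5D zebrafish, one per well at 28C; morphology endpoint scored binary at 120 hpf relative to DMSO control.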

Experiment [14] can be described thus: Tanguay_ZF_120hpf_EYE_legacy: (Legacy) Oregon State University Tanguay Lab 120 Hour Post-fertilization zebrafish Assay for Eye Malformation (AID 2283636).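 Further: binary presence or absence of eye malformation scored by brightfield in 120 hpf larvae.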 The essentials:
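Binary brightfield scoring of eye defects at 120 hpf after static exposure from 6 hpf of single pronase-dechorionated wild-type embryos (28C, 0.64% DMSO). Non-mortality endpoints omitted where embryos died; fit vs DMSO.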

Experiment [15] is described as follows: Tanguay_ZF_120hpf_SNOU_legacy: (Legacy) Oregon State University Tanguay Lab 120 Hour Post-fertilization zebrafish Assay for Snout Malformation (AID 2283637). The essentials:
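Binary snout-malformation call at 120 hpf in wild-type 5D embryos, chorion removed by pronase, under static exposure from 6 hpf at 28C (0.64% DMSO). Embryos dying by 24 or 120 hpf excluded.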

Experiment [16] can be described thus: Tanguay_ZF_120hpf_JAW_legacy: (Legacy) Oregon State University Tanguay Lab 120 Hour Post-fertilization zebrafish Assay for Jaw Malformation (AID 2283638).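 On AC50: active means more embryos with jaw malformation than DMSO controls.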 The essentials:
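Static waterborne exposure of dechorionated wild-type (Tropical 5D) zebrafish from 6 to 120 hpf at 28C, 0.64% DMSO vehicle; 5uM trimethyltin chloride served as positive control. Jaw morphology recorded as binary at 120 hpf.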

Experiment [17] is described as follows: Tanguay_ZF_120hpf_OTIC_legacy: (Legacy) Oregon State University Tanguay Lab 120 Hour Post-fertilization zebrafish Assay for Otic Vesicle Malformation (AID 2283639). The essentials: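 Statically exposed wild-type 5D zebrafish embryos, kept sealed and dark at 28C through 120 hours post fertilization, were examined by brightfield microscopy for otic vesicle defects. Responses were recorded as present or absent and analysed relative to DMSO.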

Experiment [18] is described as follows: Tanguay_ZF_120hpf_PE_legacy: (Legacy) Oregon State University Tanguay Lab 120 Hour Post-fertilization zebrafish Assay for Pericardial Edema (AID 2283640).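 On AC50: potency for increased incidence of pericardial edema versus DMSO baseline.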 Summed up: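 Read-out is the presence or absence of pericardial edema at 120 hpf under brightfield, with gain of signal fitted against DMSO controls. Larvae (5D wild-type) were statically exposed at 28C with 0.64% final DMSO.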

A short description of experiment [19]: Tanguay_ZF_120hpf_BRAI_legacy: (Legacy) Oregon State University Tanguay Lab 120 Hour Post-fertilization zebrafish Assay for Brain Malformation (AID 2283641). Summed up:
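Brain malformation in Tropical 5D zebrafish was recorded as a binary endpoint after static compound exposure from early development to 120 hpf at 28C. Activity was analysed against DMSO as negative control.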

Experiment [20] can be described thus: Tanguay_ZF_120hpf_SOMI_legacy: (Legacy) Oregon State University Tanguay Lab 120 Hour Post-fertilization zebrafish Assay for Somite Malformation (AID 2283647). The essentials: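 5D WT zebrafish; chorion removed 4 hpf; 1 embryo/well from 6 hpf; static exposure to 120 hpf, 28C, 0.64% DMSO final. Endpoint: somite malformation, binary, brightfield. Mortality excluded.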

Sequence of Cellular tumor antigen p53 (Homo sapiens) (P04637 whole entry, looked up): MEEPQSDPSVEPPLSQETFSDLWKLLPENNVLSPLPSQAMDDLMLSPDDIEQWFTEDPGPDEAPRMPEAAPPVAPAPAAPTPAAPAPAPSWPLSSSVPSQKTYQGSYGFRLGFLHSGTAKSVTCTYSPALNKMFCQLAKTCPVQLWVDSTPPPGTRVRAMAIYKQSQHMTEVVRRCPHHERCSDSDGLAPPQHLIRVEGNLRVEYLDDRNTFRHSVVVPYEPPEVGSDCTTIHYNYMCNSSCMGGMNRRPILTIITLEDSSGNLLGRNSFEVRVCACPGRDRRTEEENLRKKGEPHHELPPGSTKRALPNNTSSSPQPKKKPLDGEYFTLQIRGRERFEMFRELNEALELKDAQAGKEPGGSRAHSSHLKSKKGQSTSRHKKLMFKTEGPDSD

Take `Nc1cccc2c(N)cccc12`: the result in [1], in experiment [2], in experiment [3], in experiment [4], in experiment [5] and in experiment [6] was inactive. The call in [7], in experiment [8], in experiment [9], in experiment [10], in experiment [11] and in [12] was inactive. Also, the call in experiment [13], in [14], in [15], in experiment [16], in experiment [17] and in experiment [18] was inactive. The compound was called inactive in [19] and in [20].

Take `c1ccc2cc3c(ccc4ccccc43)cc2c1`: the outcome in [1], in experiment [2], in experiment [3], in experiment [4], in experiment [5] and in experiment [6] was inactive. Moreover, the outcome in experiment [7], in experiment [8], in [9], in experiment [10], in experiment [11] and in experiment [20] was inactive. The concentration at half-maximal activity (AC50) was 41.6 µM (active) in experiment [12]; 12.5 µM (active) in experiment [13]; 45.6 µM (active) in [14]; 46.5 µM (active) in experiment [15]; 49.1 µM (active) in [16]; 40.6 µM (active) in [17]. The AC50 is 33.4 µM (active) in experiment [18] and 48.5 µM (active) in [19].

As for `CC[C@H](c1ccc(O)cc1)[C@@H](CC)c1ccc(O)cc1`, the AC50 was 76.1 µM (active) in experiment [1]; 144 µM (active) and 133 µM (active) and 164 µM (active) in [2]; 61.7 µM (active) in experiment [3]; 66.6 µM (active) in experiment [4]; 14.4 µM (active) in experiment [6]; 57.8 µM (active) in experiment [7]. Further, the AC50 in [8] is 67.1 µM (active); in [9] it was 75.7 µM (active); in experiment [10] it was 60.1 µM (active). Besides, the call in experiment [2], in experiment [3], in experiment [4], in experiment [5], in experiment [6] and in experiment [7] was inactive. Besides, the outcome in [8], in experiment [9], in [10], in experiment [11], in experiment [12] and in experiment [13] was inactive. The outcome in [14], in [15], in experiment [16], in experiment [17], in [18] and in [19] was inactive. The result in [20] was inactive.

On to `Cc1oc(-c2ccccc2)nc1CCOc1ccc(C[C@H](Nc2ccccc2C(=O)c2ccccc2)C(=O)O)cc1`, for which the AC50 in experiment [1] is 28.7 µM (active); in [3], 7.33 µM (active); in [4], 72.3 µM (active); in experiment [5], 10.7 µM (active); in experiment [6] it was 39.9 µM (active); in experiment [7], 6.19 µM (active). For the same compound, the AC50 in experiment [8] is 56 µM (active); in experiment [9], 15.5 µM (active); in experiment [10] it was 41.6 µM (active); in [11], 12.9 µM (active). In addition, the compound was called inactive in experiment [2], in experiment [12], in experiment [13], in experiment [14], in experiment [15] and in [16]. The result in [17], in [18], in experiment [19] and in experiment [20] was inactive.

For `CCCCCCCC(=O)O`, the result in [1], in experiment [2], in [3], in [4], in [5] and in [6] was inactive. Besides, the result in [7], in experiment [8], in [9], in experiment [10], in experiment [11] and in experiment [12] was inactive. For the same compound, the outcome in experiment [13], in experiment [14], in experiment [15], in [16], in [17] and in experiment [18] was inactive. In addition, the result in [19] and in experiment [20] was inactive.

In the case of `CC(=O)CC(C)(C)O`, the call in experiment [1], in experiment [2], in [3], in [4], in [5] and in experiment [6] was inactive. For the same compound, the outcome in [8], in [10], in experiment [11], in experiment [12], in [13] and in [15] was inactive. The outcome in experiment [16], in experiment [17], in experiment [18], in [19] and in experiment [20] was inactive.
